MCF10A rerep = DNA re-replication induction in MCF 10a cells | MCF 10A DNA re-replication, Hoechst nuclear intensity, 48 h | Potency, µM (top dose mostly 46.1 µM), without a hit: at the highest dose activity, positive = re-replication, usual class: activators | 350,000 compounds, 2.9% hits; also: % of control where 0% means no effect; nearly all actives have a fitted effect of over 50% in size
HT1080 IDH1KD tx = HT-1080 IDH1 knockdown cell toxicity (counter line). Potency, µM (highest dose often 46.1 µM), without a hit: at the top dose activity, negative = toxicity, actives largely listed as cytotoxic. HT-1080 IDH1 knockdown viability, ATP luminescence, 48 h. 360,000 compounds, 2% hits;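 also: 0% = DMSO wells and -100% = cell-free medium wells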
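HT-1080-IDH1KD cells (IDH1 knocked down), 750/well in RPMI with 5% FBS, treated with compound 48 h at 37 degrees C. Viability by CellTiter-Glo luminescence, normalised to DMSO and no-cell wells; concentration-response curves classed.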
KB-V1 MDR tox = kills drug-selected multidrug resistant KB-V1 cells. Potency, µM (doses to about 46.1 µM), actives largely listed as cytotoxic. KB-V1 MDR cells viability, CellTiter-Glo, 72 h. 400,000 compounds, 3.4% hits; also: % is scaled to controls: 0 for no effect and ±100 for the full control effect; nearly all actives have a fitted effect of over 60% in size
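Cytotoxicity toward P-gp-expressing KB-V1 cells was determined as loss of CellTiter-Glo luminescence after 72 h at 37 degrees C. Compounds were tested in quantitative HTS format across a concentration range, with curves fitted to normalized data.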
KB-3-1 cytotox = kills parental KB-3-1 adenocarcinoma cells; KB-3-1 viability, CellTiter-Glo ATP luminescence, 72 h; Potency, µM (doses to about 46.1 µM), usual class: cytotoxic; 400,000 compounds, 1.4% hits; AID 1347075; also: % is scaled to controls: 0 for no effect and ±100 for the full control effect; nearly all actives have a fitted effect of over 60% in size
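Luminescent ATP read-out (CellTiter-Glo) measures survival of drug-naive KB-3-1 cells after 72 h compound exposure at 37 °C. Titration series was screened from lowest to highest concentration, with DMSO vehicle plates as background controls.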
SW480 rereplic = DNA re-replication induction in SW480 cells. SW480 DNA re-replication, Hoechst DNA content imaging, 48 h. Potency, µM (highest dose often 46.1 µM), without a hit: at the top dose re-replication activation, hits mostly activators. 340,000 compounds, 1.8% hits; also: % of control where 0% means no effect; nearly all actives have a fitted effect of over 55% in size
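250 cells/well; 23 nL cpd via pin tool; 48 hr, 37 C, 5% CO2; Hoechst 40 min; imager read of total nuclear intensity, ex 405/em 500-530 nm.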
HT1080-NT tox = kills 2HG-producing HT-1080-NT fibrosarcoma cells; 360,000 compounds, 1.6% hits; Potency, µM (doses to about 46.1 µM), inactives show top-dose activity, negative = less viability, most hits filed as cytotoxic; HT-1080-NT fibrosarcoma viability, CellTiter-Glo ATP luminescence, 48 h;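 also: NT is the 2HG producing partner of a matched IDH1 knockdown line; 0% = DMSO-treated cells and -100% = media-only wells without cells; nearly all actives have a fitted effect of over 55% in size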
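Viability of the 2HG-overproducing fibrosarcoma line after 48 hours of compound exposure at 37 degrees C was determined by luminescence with CellTiter-Glo, and concentration-effect curves were then fitted and categorized.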
Active calls of the source: *; i = inactive; ? = inconclusive; / = no result given; ! = a repeat was not active. Sampled rows, rich in hits. Any-hit rate of the full collection: about 8%. Calls follow the shape of the dose curve; as a rule, active = well fitted curve in the direction sought with a large enough effect; inconclusive = small, poorly fitted or top-dose-only effect, or another doubt; inactive = no such curve, though single readings can be large; an effect the other way counts as inactive or inconclusive. Potency is read from the fitted curve at half-maximal effect.

SMILES	MCF10A rerep	HT1080 IDH1KD tx	KB-V1 MDR tox	KB-3-1 cytotox	SW480 rereplic	HT1080-NT tox
COc1ccccc1Nc1cc(C)nc2nc(-c3ccccc3)nn12	/	/	i	i	/	/
COC1CCC2(C)C(=CCC3C4CC(O)CC4(C)CCC32)C1 (centres undefined)	12%	-2%	18µM*	i	-2%	-3%
COc1cc(OC)cc(C(=O)NNC(=O)c2nn(C)c(=O)c3ccccc23)c1	-2%	23%	13µM*	?	-3%	15%
CN(CC(=O)NCCc1ccc(S(N)(=O)=O)cc1)CC(=O)Nc1ccc(Cl)c(C(F)(F)F)c1	12%	-10%	i	16µM*	3%	0%
Cc1ccc(C(=O)NCC(=O)NCC(c2cccs2)N(C)C)cc1C (centres undefined)	2%	-10%	15µM*	i	-3%	-6%
CCOC(=O)C(=O)Nc1nc(-c2ccccc2)c(-c2ccccc2)o1	17%	2%	i	i	0%	6%
CC(=O)O/N=C/c1c(N2CCOCC2)n(C)c2ccccc12	20%	-28%	i	i	1.8µM*	?
COc1ccc(NC(=S)Nc2ccc3nsnc3c2)cc1	22%	?	18µM*	i	6%	-25%
Cc1ccc(C)c2c(/C=C/c3ccc(N(C)C)cc3)ccnc12	/	/	i	?	/	/
CCOC(=O)C1=C(C)NC2=C(C(=O)CCC2)C1c1cn(Cc2ccc(Cl)cc2Cl)nc1-c1ccccc1 (centres undefined)	?	?	?	16µM*	2.8µM*	?
Cc1nc2ccccn2c1-c1csc(Nc2cccc(C(=O)O)c2)n1	6%	-12%	i	i	2%	-17%
COC(=O)C1=CN(c2ccc(OC)cc2)C=C(C(=O)OC)C1c1ccc(C)c([N+](=O)[O-])c1	0%	-4%	3.3µM*	?	4%	-8%
COc1cc(C2=NOC(C(=O)NCc3ccccn3)C2)cc(OC)c1OC (centres undefined)	?	-5%	i	i	1%	2%
Cc1ccc(N(C)S(=O)(=O)c2ccc3[nH]c4c(c3c2)CCCC4)cc1	/	/	18µM*	i	/	/
O=C(CN1C(=O)C2(SCC(=O)N2c2ccccc2)c2ccccc21)NCc1ccccc1Cl (centres undefined)	/	/	i	i	/	/
C/C(=N\NC(=O)C(C)Oc1ccc([N+](=O)[O-])cc1)c1ccccn1 (centres undefined)	15µM*	2.2µM*	5.2µM*	8.2µM*	6.5µM*	2.2µM*
CCOC(=O)c1cccc(NC(=O)COc2ccc([N+](=O)[O-])cc2)c1	8%	5%	23µM*	i	-2%	5%
CC(=O)[C@@H]1[C@@H]2C(=O)N(Cc3ccccc3)C(=O)[C@@H]2C2c3ccccc3C=CN21 (some centres undefined)	5.8µM*	0%	i	i	4%	5%
CCc1ccc2nc(N3C(=O)C(O)=C(C(=O)c4ccco4)C3c3cccs3)sc2c1 (centres undefined)	15µM*	-20%	5.8µM*	?	-108%	-4%
CCc1nc(N2CCN(C(=O)c3ccccc3)CC2)c2c3c(sc2n1)CCCC3	?	?	?	?	0%	?
CCOC(=O)c1c(C=O)c(C)n(Cc2ccccc2Cl)c1C	?	-12%	23µM*	i	?	0%
CC(CNC(=S)Nc1cc(F)cc(F)c1)CSc1ccc(Cl)cc1 (centres undefined)	-1%	?	?	i	2%	18µM*
COc1ccc2c(c1)c(=O)oc1cc(OCC(=O)NC3CC3)ccc12	-2%	18%	i	i	-8%	4%
O=C(CSc1ccccc1)NCc1ccc2c(c1)CCN2C(=O)c1ccc(Cl)cc1	/	/	i	i	/	/
O=C(CSc1nc2ncccc2o1)Nc1cccc(C(F)(F)F)c1	/	/	i	i	/	/
SMILES	MCF10A rerep	HT1080 IDH1KD tx	KB-V1 MDR tox	KB-3-1 cytotox	SW480 rereplic	HT1080-NT tox
O=C(Cn1cc(C(=O)C2CCCCC2)c2ccccc21)Nc1ccccc1Cl	/	/	?	i	/	/
CC1(C)N=C(SCC(=O)Nc2ccc(Cl)cc2)C(c2ccc(Cl)cc2)=N1	18µM*	-9%	?	?	?	-22%
Cc1cccc(C)c1OC(=O)CSc1nnc(-c2ccccc2O)o1	18µM*	?	i	i	0%	-5%
CCN(CC)c1ccc(/C=N/NC(=S)NCc2ccccc2)c(O)c1	16µM*	?	i	7.3µM*	16µM*	-28%
CCOC(=O)c1c(N)sc2c1CCN(Cc1ccccc1)C2	?	/	i	15µM*!	-2%	/
Cc1ccc(C2=Nc3ccccc3NC(c3ccncc3)=N2)cc1	/	/	i	i	/	/
O=C(NCc1cc(C(F)(F)F)cc(C(F)(F)F)c1)C1CC(c2ccccc2F)=NO1 (centres undefined)	-1%	-25%	i	i	-3%	0%
CCc1ccc2oc(C(=O)N(Cc3cccc(Cl)c3)Cc3ccco3)c(C)c2c1	/	/	i	i	/	/
O=C(Nc1ccc(Cl)c(Cl)c1)Nc1ccccc1C(=O)O	7%	?	15µM*	?	8%	?

Screening data: PubChem BioAssay, National Center for Advancing Translational Sciences (NCATS)
